Results published in PubChem BioAssay (Tox21).
Records with an inconclusive call do not appear. Calls of active or inactive are those of the source. Calls follow the shape of the full dose curve.

Molecular target: Muscarinic acetylcholine receptor M1 (Homo sapiens) (UniProt P11229)
Assay: Cholinergic receptor muscarinic 1 (CHRM1) small molecule antagonists, cell-based qHTS assay (AID 1963588); also: nearly all actives have a fitted effect of over 40% in size
Details: CHRM1-CHO antagonist mode, calcium flux fluorescence; series mostly up to 61.5 µM; activity, negative = inhibition: at the top concentration
How it was run: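 Compounds were tested at 15 concentrations in three independent runs. Dye-loaded CHRM1-CHO cells were exposed 5 min at room temperature before stimulation by acetylcholine added at 50nM. Intracellular calcium was read kinetically on FDSS for 3 min.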
% is scaled to controls: 0 for no effect and ±100 for the full control effect.

Muscarinic acetylcholine receptor M1 (Homo sapiens), sequence (P11229 whole entry, looked up): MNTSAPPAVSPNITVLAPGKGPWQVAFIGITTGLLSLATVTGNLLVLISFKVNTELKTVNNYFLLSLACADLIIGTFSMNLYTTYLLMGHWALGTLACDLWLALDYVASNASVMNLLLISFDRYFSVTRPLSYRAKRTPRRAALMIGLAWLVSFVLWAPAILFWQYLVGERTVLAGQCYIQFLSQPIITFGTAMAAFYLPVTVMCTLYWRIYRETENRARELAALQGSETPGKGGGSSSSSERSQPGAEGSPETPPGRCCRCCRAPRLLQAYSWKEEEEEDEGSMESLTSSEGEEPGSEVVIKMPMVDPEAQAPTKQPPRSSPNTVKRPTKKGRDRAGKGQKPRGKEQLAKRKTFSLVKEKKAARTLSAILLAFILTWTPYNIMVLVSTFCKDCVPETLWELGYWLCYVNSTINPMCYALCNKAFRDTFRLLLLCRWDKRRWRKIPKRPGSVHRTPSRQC

Structure (SMILES)	activity, negative = inhibition	Potency
N=C(N)c1ccc2cc(OC(=O)c3ccc(N=C(N)N)cc3)ccc2c1	-17.9% [at 28.3 µM] (inactive)	
O=[N+]([O-])c1ccc(F)cc1F	17.5% (inactive)	
CC(=O)N(c1onc(C)c1C)S(=O)(=O)c1ccc(N)cc1	-0.224% [at 28.3 µM] (inactive)	
OC[C@H]1O[C@@H](O[C@H]2[C@H](O)[C@@H](O)[C@H](O)O[C@@H]2CO)[C@H](O)[C@@H](O)[C@H]1O	-1.73% (inactive)	
c1ccc2c(c1)CCC2	16.9% (inactive)	
CN(C)c1ccc(/C=C/c2ccc([N+](=O)[O-])cc2)cc1	-8.69% [at 5.58 µM] (inactive)	
NCCC(O)(P(=O)(O)O)P(=O)(O)O	-4.73% [at 28.3 µM] (inactive)	
CO[Si](OC)(OC)c1ccccc1	-20.9% (inactive)	
O=C(c1ccc(Cl)cc1)c1ccc(Cl)cc1	-1.73% (inactive)	
CC(C)c1cccc(O)c1	6.92% (inactive)	
CC(C)CC=O	7.84% (inactive)	
COc1cccc(OC)c1C(=O)N[C@@H]1C(=O)N2[C@@H]1SC(C)(C)[C@@H]2C(=O)O	14.1% [at 28.3 µM] (inactive)	
O=P(OC(CCl)CCl)(OC(CCl)CCl)OC(CCl)CCl	12.9% (inactive)	
CC/C=C\CC1=C(C)CCC1=O	1.27% (inactive)	
CCC(C)S (stereo not given)	18.7% [at 2.17 µM] (inactive)	
c1ccc2c(c1)CCc1ccccc1N2		inactive
CCCCOC(=O)C(C)OC(=O)CCC (stereo not given)	-5.51% (inactive)	
CCCC=O	-15% (inactive)	

Molecular target: Muscarinic acetylcholine receptor M1 (Homo sapiens) (UniProt P11229)
Assay: Cholinergic receptor muscarinic 1 (CHRM1) small molecule agonists, cell-based qHTS assay (AID 1963589); also: nearly all actives have a fitted effect of over 35% in size
Details: CHRM1-CHO cells, agonist mode, calcium flux fluorescence; series mostly up to 76.8 µM; activation: at the top concentration
How it was run: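 Kinetic fluorescence (1 s intervals) of calcium-sensitive dye in human M1 CHO cells after compound addition; cells pre-incubated 18 h at 37 C/5% CO2 and dye-loaded 1 h.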

Structure (SMILES)	activation	Potency
CC(C)COC(=O)c1ccc(N)cc1	-0.707% [at 35.3 µM] (inactive)	
CCCc1cc(C(N)=S)ccn1	-0.242% [at 35.3 µM] (inactive)	
CCCCCCCCCCCCCCO		inactive
CCO/C([O-])=N/c1c[n+](N2CCOCC2)no1	-0.447% [at 35.3 µM] (inactive)	
O=C(O)c1ccco1	0.0311% (inactive)	
CSc1cnccn1	-0.169% (inactive)	
CCCCCCCOC(C)=O	0.328% (inactive)	
CCc1cnc(C(=O)O)c(C(=O)O)c1	0.0855% (inactive)	
COc1ccc(C(=O)CC(=O)c2ccc(C(C)(C)C)cc2)cc1		inactive
CCO[Si](OCC)(OCC)c1ccccc1	0.359% (inactive)	
CCC1COC(=O)O1 (stereo not given)	-0.613% (inactive)	
CC(C)(C)c1ccc(CCC=O)cc1	0.248% (inactive)	
FC(F)(F)c1cccc(Cl)c1	-0.121% (inactive)	
Nc1ccc(NCCO)c([N+](=O)[O-])c1	-0.0329% (inactive)	
IC(I)I		inactive
Cc1cccc(Cl)c1	0.901% (inactive)	
CC1=CCC(C(C)C)=CC1	-0.847% (inactive)	
CC1(C)C(C=C(Cl)Cl)C1C(=O)OCc1cccc(Oc2ccccc2)c1 (stereo not given)	0.0992% (inactive)	
CCCOCCOCCOCCO	-0.213% (inactive)	

Structure (SMILES)	activation	Potency
N=C(N)c1ccc2cc(OC(=O)c3ccc(N=C(N)N)cc3)ccc2c1	-0.799% [at 35.3 µM] (inactive)	
O=[N+]([O-])c1ccc(F)cc1F	0.0771% (inactive)	
CC(=O)N(c1onc(C)c1C)S(=O)(=O)c1ccc(N)cc1	0.158% [at 35.3 µM] (inactive)	
OC[C@H]1O[C@@H](O[C@H]2[C@H](O)[C@@H](O)[C@H](O)O[C@@H]2CO)[C@H](O)[C@@H](O)[C@H]1O	0.527% (inactive)	
c1ccc2c(c1)CCC2	0.06% (inactive)	
CN(C)c1ccc(/C=C/c2ccc([N+](=O)[O-])cc2)cc1	0.732% [at 6.97 µM] (inactive)	
NCCC(O)(P(=O)(O)O)P(=O)(O)O	0.0231% [at 35.3 µM] (inactive)	
CO[Si](OC)(OC)c1ccccc1	-0.105% (inactive)	
O=C(c1ccc(Cl)cc1)c1ccc(Cl)cc1	-0.428% (inactive)	
CC(C)c1cccc(O)c1	3.88% (inactive)	
CC(C)CC=O	0.0145% (inactive)	
COc1cccc(OC)c1C(=O)N[C@@H]1C(=O)N2[C@@H]1SC(C)(C)[C@@H]2C(=O)O	-0.104% [at 35.3 µM] (inactive)	
O=P(OC(CCl)CCl)(OC(CCl)CCl)OC(CCl)CCl		inactive
CC/C=C\CC1=C(C)CCC1=O	-0.306% (inactive)	
CCC(C)S (stereo not given)	0.317% [at 2.72 µM] (inactive)	
c1ccc2c(c1)CCc1ccccc1N2		inactive
CCCCOC(=O)C(C)OC(=O)CCC (stereo not given)	0.435% (inactive)	
CCCC=O	-0.204% (inactive)	

System: not listed separately
Assay: cAMP Responsive Elements (CRE) small molecule agonists, cell-based qHTS assay (AID 1963590)
Details: CRE-bla HEK293T, beta-lactamase FRET ratio, 3 h; series mostly up to 92.4 µM; activation: at the top concentration
How it was run: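 Test agents in DMSO were incubated 3 h at 37 C/5% CO2 with CRE-bla HEK 293T cells seeded 18 h earlier; LiveBLAzer B/G FRET substrate was added and read after 2 h at room temperature.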

Structure (SMILES)	activation	Potency
CC(C)COC(=O)c1ccc(N)cc1	0.471% [at 42.5 µM] (inactive)	
CCCc1cc(C(N)=S)ccn1	-0.677% [at 42.5 µM] (inactive)	
CCCCCCCCCCCCCCO		inactive
CCO/C([O-])=N/c1c[n+](N2CCOCC2)no1	0.421% [at 42.5 µM] (inactive)	
O=C(O)c1ccco1	0.239% (inactive)	
CSc1cnccn1	0.36% (inactive)	
CCCCCCCOC(C)=O	1.52% (inactive)	
CCc1cnc(C(=O)O)c(C(=O)O)c1	0.497% (inactive)	
CCO[Si](OCC)(OCC)c1ccccc1	-0.916% (inactive)	
CCC1COC(=O)O1 (stereo not given)	-0.936% (inactive)	
CC(C)(C)c1ccc(CCC=O)cc1	0.936% (inactive)	
FC(F)(F)c1cccc(Cl)c1	-0.62% (inactive)	
IC(I)I	0.0838% (inactive)	
Cc1cccc(Cl)c1	0.448% (inactive)	
CC1=CCC(C(C)C)=CC1	0.314% (inactive)	
CC1(C)C(C=C(Cl)Cl)C1C(=O)OCc1cccc(Oc2ccccc2)c1 (stereo not given)		inactive
CCCOCCOCCOCCO	-0.165% (inactive)	
N=C(N)c1ccc2cc(OC(=O)c3ccc(N=C(N)N)cc3)ccc2c1	0.868% [at 42.5 µM] (inactive)	

Structure (SMILES)	activation	Potency
O=[N+]([O-])c1ccc(F)cc1F	0.423% (inactive)	
CC(=O)N(c1onc(C)c1C)S(=O)(=O)c1ccc(N)cc1	-1.1% [at 42.5 µM] (inactive)	
OC[C@H]1O[C@@H](O[C@H]2[C@H](O)[C@@H](O)[C@H](O)O[C@@H]2CO)[C@H](O)[C@@H](O)[C@H]1O	0.0914% (inactive)	
CN(C)c1ccc(/C=C/c2ccc([N+](=O)[O-])cc2)cc1	-3.18% [at 8.39 µM] (inactive)	
NCCC(O)(P(=O)(O)O)P(=O)(O)O	-0.825% [at 42.5 µM] (inactive)	
CO[Si](OC)(OC)c1ccccc1	0.336% (inactive)	
O=C(c1ccc(Cl)cc1)c1ccc(Cl)cc1	2.13% (inactive)	
CC[C@H]1CN2CCc3cc(OC)c(OC)cc3[C@@H]2C[C@@H]1C[C@H]1NCCc2cc(OC)c(OC)cc21		inactive
CC(C)c1cccc(O)c1	0.316% (inactive)	
CC(C)CC=O	-0.933% (inactive)	
COc1cccc(OC)c1C(=O)N[C@@H]1C(=O)N2[C@@H]1SC(C)(C)[C@@H]2C(=O)O	0.174% [at 42.5 µM] (inactive)	
O=P(OC(CCl)CCl)(OC(CCl)CCl)OC(CCl)CCl		inactive
CC/C=C\CC1=C(C)CCC1=O	1.02% (inactive)	
CCC(C)S (stereo not given)	-0.121% [at 3.27 µM] (inactive)	
c1ccc2c(c1)CCc1ccccc1N2	-1.56% [at 42.5 µM] (inactive)	
CCCCOC(=O)C(C)OC(=O)CCC (stereo not given)	0.0619% (inactive)	
CCCC=O	0.0839% (inactive)	
